# Measurements reported in PubChem BioAssay.
# A number with no mark means an inactive call. The source made the active and inactive calls.
# Experiment: fission yeast growth modulation, primary screen, strain 972, OD600, 24 h, no modulator (AID 1090);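 further: basal condition with compound alone and no growth modifier present; test concentration not given here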
# Conditions: S. pombe 972 growth, higher = more signal, called active from +8 up or from −8 down
row,SMILES,z-score
1,COc1cc2c(cc1O)C(c1ccc(CN3CCCC3)cc1)N(Cc1cc3c(cc1Br)OCO3)CC2 (stereo unspecified),-6.22
2,CCCC[C@@H]1C[C@H]1[C@@H](NC(=O)c1cccs1)c1ccccc1C(F)(F)F,-1.94
3,CCOC(=O)C1=C[C@@H](c2ccccc2)N(S(=O)(=O)c2ccc(C)cc2)[C@H]1c1ccc(OC)cc1,1.29
4,C=CCC(OC(C)=O)[C@@H]1[C@@H](N(Cc2ccc(-c3cccc(C(F)(F)F)c3)o2)C(=O)Cc2ccc(OC)cc2)c2cc(OCCCO)ccc2N1C(=O)c1ccc(-c2ccccc2)cc1 (stereo partly specified),0.297
5,C=CC[C@@H](OC(=O)Nc1ccc(SC)cc1)c1ccc(O)c(F)c1,-19.9 (active)
6,CCCCC=C[C@@H](NC(=O)OCc1ccccc1Cl)c1ccccc1,1.18
7,C=CCC(OC(C)=O)[C@@H]1[C@@H](N(Cc2cccc3ccccc23)C(=O)Cc2ccc(OC)cc2)c2cc(OCCCO)ccc2N1C(=O)c1ccc(-c2ccccc2)cc1 (stereo partly specified),0.402
8,CCCC=C(CCC)[C@@H](NP(=O)(c1ccccc1)c1ccccc1)c1ccc(-c2ccccc2)cc1,2.34
9,COCCCNC(=O)[C@@]1(CCC(=O)OC(C)(C)C)N=C(c2ccc(OCCCO)cc2)O[C@H]1c1ccccc1N=[N+]=[N-],0.362
10,O=C(Cc1ccccc1)[C@H]1C2C=CCCC(c3ccccc3)=C2CN1Cc1ccccc1 (stereo partly specified),-1.29
11,COC(=O)[C@@]1(Cc2ccc(F)cc2)[C@H]2c3cc(C(=O)N4CCCC4)n(Cc4ccc(C)c(F)c4F)c3C[C@H]2CN1C(=O)c1ccccc1,-0.0098
